Experimental data published in the supplement of paper PMC10849652.
Of roughly 8,800 targets only a part is listed; those with a hit were picked by preference. About 0.5% of all pairs of compound and target were hits.

Sequence of UniProt P52756 (P52756 whole entry, looked up): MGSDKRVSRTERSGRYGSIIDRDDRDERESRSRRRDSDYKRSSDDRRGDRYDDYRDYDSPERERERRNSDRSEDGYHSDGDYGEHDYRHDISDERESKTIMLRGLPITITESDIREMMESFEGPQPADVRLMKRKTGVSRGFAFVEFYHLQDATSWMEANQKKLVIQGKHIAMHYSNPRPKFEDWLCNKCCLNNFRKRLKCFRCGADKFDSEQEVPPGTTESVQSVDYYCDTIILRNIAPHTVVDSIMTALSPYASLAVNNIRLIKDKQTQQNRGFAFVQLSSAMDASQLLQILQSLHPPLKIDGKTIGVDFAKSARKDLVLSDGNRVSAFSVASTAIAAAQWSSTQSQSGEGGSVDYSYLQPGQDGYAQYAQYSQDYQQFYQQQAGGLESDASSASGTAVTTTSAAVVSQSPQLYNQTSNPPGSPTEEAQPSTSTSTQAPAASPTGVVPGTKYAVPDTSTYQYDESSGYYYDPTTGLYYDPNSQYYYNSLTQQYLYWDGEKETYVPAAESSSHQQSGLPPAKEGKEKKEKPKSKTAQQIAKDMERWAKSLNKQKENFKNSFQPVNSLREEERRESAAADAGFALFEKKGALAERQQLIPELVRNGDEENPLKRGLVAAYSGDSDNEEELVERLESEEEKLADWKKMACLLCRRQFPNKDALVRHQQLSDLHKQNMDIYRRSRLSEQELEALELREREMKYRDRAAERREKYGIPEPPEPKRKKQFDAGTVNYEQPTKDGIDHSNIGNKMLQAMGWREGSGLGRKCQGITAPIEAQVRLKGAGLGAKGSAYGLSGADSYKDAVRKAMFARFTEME
Sequence of UniProt Q8TC12 (Q8TC12 whole entry, looked up): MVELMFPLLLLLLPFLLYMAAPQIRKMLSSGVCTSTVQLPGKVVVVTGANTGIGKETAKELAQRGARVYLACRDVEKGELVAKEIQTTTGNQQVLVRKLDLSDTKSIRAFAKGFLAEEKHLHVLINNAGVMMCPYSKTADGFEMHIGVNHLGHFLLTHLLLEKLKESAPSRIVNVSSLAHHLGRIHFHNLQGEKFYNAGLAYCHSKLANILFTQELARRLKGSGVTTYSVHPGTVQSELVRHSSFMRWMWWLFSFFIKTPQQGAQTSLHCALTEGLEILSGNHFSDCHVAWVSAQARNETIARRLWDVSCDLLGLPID
Sequence of UniProt P51812 (P51812 whole entry, looked up): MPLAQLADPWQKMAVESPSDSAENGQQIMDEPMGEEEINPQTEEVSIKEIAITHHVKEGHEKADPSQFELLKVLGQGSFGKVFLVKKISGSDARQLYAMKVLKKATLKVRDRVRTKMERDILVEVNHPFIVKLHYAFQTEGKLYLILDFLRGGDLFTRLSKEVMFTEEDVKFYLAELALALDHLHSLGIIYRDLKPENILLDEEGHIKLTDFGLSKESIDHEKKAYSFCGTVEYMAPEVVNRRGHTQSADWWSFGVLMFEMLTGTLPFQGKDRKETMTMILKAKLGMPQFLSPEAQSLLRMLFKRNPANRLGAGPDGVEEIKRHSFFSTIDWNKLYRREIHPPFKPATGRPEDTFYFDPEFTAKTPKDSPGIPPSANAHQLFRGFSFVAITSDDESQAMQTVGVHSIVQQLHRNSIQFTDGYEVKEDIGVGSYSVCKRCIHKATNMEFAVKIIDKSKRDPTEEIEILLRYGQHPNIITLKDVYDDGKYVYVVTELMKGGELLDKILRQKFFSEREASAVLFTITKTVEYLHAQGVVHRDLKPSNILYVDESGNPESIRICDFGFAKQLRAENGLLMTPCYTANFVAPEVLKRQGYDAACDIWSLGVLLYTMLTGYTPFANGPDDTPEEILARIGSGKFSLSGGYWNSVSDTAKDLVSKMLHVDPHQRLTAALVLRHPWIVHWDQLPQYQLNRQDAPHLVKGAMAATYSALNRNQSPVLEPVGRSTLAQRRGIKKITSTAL
Sequence of UniProt Q8IZV5 (Q8IZV5 whole entry, looked up): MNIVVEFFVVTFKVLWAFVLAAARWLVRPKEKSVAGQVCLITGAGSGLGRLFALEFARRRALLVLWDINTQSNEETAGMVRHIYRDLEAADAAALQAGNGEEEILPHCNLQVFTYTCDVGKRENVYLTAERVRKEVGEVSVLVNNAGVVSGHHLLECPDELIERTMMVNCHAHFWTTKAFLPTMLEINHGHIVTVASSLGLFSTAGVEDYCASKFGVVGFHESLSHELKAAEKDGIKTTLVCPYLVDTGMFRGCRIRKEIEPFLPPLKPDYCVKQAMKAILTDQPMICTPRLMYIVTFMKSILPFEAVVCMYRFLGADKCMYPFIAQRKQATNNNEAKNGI
Sequence of UniProt P35249 (P35249 whole entry, looked up): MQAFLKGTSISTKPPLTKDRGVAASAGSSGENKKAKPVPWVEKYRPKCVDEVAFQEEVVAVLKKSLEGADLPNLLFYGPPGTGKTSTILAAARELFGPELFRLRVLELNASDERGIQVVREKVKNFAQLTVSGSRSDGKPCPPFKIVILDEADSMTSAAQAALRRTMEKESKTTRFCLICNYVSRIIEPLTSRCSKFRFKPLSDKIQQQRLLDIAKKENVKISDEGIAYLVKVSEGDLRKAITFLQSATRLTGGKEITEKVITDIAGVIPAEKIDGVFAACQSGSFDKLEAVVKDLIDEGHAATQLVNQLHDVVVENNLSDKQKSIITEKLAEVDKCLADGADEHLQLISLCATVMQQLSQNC
Sequence of UniProt Q8WZA2 (Q8WZA2 whole entry, looked up): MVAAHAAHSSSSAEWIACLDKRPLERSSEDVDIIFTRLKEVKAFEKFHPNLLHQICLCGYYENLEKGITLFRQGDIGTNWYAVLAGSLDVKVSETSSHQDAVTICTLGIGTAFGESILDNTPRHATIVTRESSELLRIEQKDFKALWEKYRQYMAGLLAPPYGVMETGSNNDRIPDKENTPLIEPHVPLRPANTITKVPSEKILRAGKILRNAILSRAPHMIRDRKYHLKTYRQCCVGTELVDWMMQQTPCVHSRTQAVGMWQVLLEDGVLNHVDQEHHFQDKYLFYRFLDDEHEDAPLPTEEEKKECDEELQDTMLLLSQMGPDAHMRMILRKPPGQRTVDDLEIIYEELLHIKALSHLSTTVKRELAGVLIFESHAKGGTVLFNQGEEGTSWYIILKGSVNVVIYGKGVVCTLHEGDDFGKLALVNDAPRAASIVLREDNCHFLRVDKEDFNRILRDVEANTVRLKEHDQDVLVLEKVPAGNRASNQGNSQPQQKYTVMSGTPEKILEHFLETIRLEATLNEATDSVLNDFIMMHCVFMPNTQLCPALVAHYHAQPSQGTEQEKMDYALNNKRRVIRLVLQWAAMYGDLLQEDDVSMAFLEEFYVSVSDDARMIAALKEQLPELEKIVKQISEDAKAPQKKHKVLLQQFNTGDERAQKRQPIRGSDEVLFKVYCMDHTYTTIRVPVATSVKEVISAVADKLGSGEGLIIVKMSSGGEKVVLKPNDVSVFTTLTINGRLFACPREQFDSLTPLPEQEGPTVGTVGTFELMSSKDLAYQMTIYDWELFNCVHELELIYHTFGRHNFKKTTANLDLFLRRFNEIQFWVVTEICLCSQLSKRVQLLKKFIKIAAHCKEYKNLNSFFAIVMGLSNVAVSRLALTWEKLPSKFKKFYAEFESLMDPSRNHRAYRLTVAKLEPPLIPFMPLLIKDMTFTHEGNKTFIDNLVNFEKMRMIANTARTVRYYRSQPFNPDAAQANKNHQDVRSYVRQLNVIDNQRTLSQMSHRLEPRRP
Sequence of UniProt Q8IYW5 (Q8IYW5 whole entry, looked up): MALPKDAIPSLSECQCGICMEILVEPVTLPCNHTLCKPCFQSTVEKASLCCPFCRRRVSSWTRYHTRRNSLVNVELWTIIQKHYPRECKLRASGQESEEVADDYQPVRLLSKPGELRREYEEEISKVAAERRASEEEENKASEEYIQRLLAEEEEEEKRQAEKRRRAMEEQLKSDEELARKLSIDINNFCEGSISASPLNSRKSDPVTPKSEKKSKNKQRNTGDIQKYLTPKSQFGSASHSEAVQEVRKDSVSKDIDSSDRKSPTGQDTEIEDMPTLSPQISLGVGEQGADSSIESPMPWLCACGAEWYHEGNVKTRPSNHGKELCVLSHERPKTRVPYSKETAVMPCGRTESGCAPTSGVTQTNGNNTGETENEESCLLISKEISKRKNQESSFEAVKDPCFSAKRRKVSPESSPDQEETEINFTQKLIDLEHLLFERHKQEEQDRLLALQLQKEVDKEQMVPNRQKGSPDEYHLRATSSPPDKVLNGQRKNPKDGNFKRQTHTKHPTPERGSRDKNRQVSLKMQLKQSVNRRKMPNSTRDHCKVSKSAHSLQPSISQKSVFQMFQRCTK
Sequence of UniProt Q99496 (Q99496 whole entry, looked up): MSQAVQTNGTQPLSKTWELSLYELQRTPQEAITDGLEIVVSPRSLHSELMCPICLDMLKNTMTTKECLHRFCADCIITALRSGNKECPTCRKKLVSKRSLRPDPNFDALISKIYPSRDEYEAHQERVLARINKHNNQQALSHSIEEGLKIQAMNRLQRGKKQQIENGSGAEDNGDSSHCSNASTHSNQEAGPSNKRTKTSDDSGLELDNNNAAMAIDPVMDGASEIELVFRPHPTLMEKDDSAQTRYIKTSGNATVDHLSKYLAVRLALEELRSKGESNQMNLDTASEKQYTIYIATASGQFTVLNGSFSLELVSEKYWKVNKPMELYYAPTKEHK
Sequence of UniProt Q8NBX0 (Q8NBX0 whole entry, looked up): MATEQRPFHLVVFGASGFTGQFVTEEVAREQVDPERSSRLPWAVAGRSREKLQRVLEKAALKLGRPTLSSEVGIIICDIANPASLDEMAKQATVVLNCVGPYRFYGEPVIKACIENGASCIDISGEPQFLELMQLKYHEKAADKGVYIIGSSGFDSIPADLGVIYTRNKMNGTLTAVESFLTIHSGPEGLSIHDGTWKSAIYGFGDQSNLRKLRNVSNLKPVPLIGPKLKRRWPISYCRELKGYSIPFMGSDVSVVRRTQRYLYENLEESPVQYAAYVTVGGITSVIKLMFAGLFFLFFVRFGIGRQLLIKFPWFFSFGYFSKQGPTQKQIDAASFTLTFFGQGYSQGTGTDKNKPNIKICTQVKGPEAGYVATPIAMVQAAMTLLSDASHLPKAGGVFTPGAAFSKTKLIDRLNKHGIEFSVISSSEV

Each target was assayed with NCC(=O)Nc1ccc(-n2nc(C(F)(F)F)cc2-c2ccc3c(ccc4ccccc43)c2)cc1 (assay: log2 fold change, soluble protein after heating vs DMSO (PISA); higher = thermal stabilisation; K562 lysate, 10 uM; active = over 0.2 and 3.5 SD of the protein, either way, in both replicates (recomputed)).
Summary of the method: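 Values give the log-two fold change in thermal stability against solvent controls, from duplicates. Crude K562 extract at 1 mg/mL protein, made by dounce homogenisation in PBS pH 7.4 with 1 mM MgCl2, was treated with 10 μM compound for 30 min. After 3 min heating across 48°C-58°C, aliquots were pooled, adjusted to 0.5% NP-40 at 4°C and centrifuged at 21,000xg for 90 min. The supernatant was measured by TMTpro 16plex LC-MS/MS with channel sums equalised.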
For RAI14 isoform 2 (UniProt Q9P0K7), the log2 fold change was 0.005 (inactive).
For RAPGEF4 (UniProt Q8WZA2), the log2 fold change was 0.219 (inactive).
For S100A6 (UniProt P06703), the log2 fold change was 0.064 (inactive).
SDHC (UniProt Q99643) was tested, and the log2 fold change was -0.046 (inactive).
In the case of RAD54L2 (UniProt Q9Y4B4), the log2 fold change is reported as 0.119 (inactive).
In the case of RBSN (UniProt Q9H1K0), the log2 fold change is reported as 0.039 (inactive).
With RXRB isoform 3 (UniProt P28702) the log2 fold change was 0.067 (inactive).
In the case of RNF2 (UniProt Q99496), the log2 fold change is reported as -0.015 (inactive).
RFWD3 (UniProt Q6PCD5) was tested, and the log2 fold change was 0.089 (inactive).
In the case of RFC5 (UniProt P40937), the log2 fold change is reported as 0.019 (inactive).
SCCPDH (UniProt Q8NBX0) was tested, and the log2 fold change was -0.129 (inactive).
For RDH10 (UniProt Q8IZV5), the log2 fold change was -0.038 (inactive).
For RAB27A (UniProt P51159), the log2 fold change was -0.033 (inactive).
In the case of RPN2 (UniProt P04844), the log2 fold change is reported as -0.007 (inactive).
For RPS6KA3 (UniProt P51812), the log2 fold change was -0.017 (inactive).
For RBM5 (UniProt P52756), the log2 fold change was 0.036 (inactive).
With RAB21 (UniProt Q9UL25) the log2 fold change was 0.017 (inactive).
In the case of RPL36AL (UniProt Q969Q0), the log2 fold change is reported as -0.056 (inactive).
In the case of RABGGTB (UniProt P53611), the log2 fold change is reported as -0.058 (inactive).
With RBM22 (UniProt Q9NW64) the log2 fold change was 0.024 (inactive).
For RNF168 (UniProt Q8IYW5), the log2 fold change was 0.056 (inactive).
In the case of REXO4 (UniProt Q9GZR2), the log2 fold change is reported as 0.03 (inactive).
In the case of RAC2 (UniProt P15153), the log2 fold change is reported as -0.073 (inactive).
RAD51C (UniProt O43502) was tested, and the log2 fold change was 0.023 (inactive).
With RDH11 (UniProt Q8TC12) the log2 fold change was 0.008 (inactive).
For RPTOR (UniProt Q8N122), the log2 fold change was 0.002 (inactive).
QRSL1 (UniProt Q9H0R6) was tested, and the log2 fold change was 0.066 (inactive).
RABL3 (UniProt Q5HYI8) was tested, and the log2 fold change was 0.031 (inactive).
With RFC4 (UniProt P35249) the log2 fold change was 0.013 (inactive).
In the case of RINT1 (UniProt Q6NUQ1), the log2 fold change is reported as 0.078 (inactive).
With SEH1L isoform 1 (UniProt Q96EE3) the log2 fold change was 0.056 (inactive).
RHOA (UniProt P61586) was tested, and the log2 fold change was 0.03 (inactive).
